Measured values taken from PubChem BioAssay AID1159580 (chemical genetic matrix, 2015).
About 2,000 (36%) of roughly 5,500 compounds were called active. Inconclusive results (about 18%) are left out. No stated cut-off is given here; in the data, active means normalized growth mostly below about 0.91 (no sharp cut-off); inconclusive means no clear call, values can overlap the other calls; inactive means mostly above about 0.92. This is one part of the list.

Experiment: chemical genetic growth profiling, strain panel (AID 1159580);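 further: tested at 20 µM; growth read once vehicle control cultures reached saturation at 30 °C; 1 = growth at the plate median or of vehicle wells; lower values mean less growth of the strain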
Settings: S. cerevisiae deletion strains, growth OD

Measured: normalized growth

Cc1scc2c1N(C(=O)CN1CCN(C)CC1)c1ccccc1NC2=O
inactive: locus YAL013W, strain DEP1, active compounds read low 0.967 | locus YAL021C, strain ccr4, active compounds read low 0.984 | locus YAL026C, strain drs2, active compounds read low 0.972 | locus YAL030W, strain snc1, active compounds read low 0.939 | locus YAL040C, strain CLN3, active compounds read low 0.985 | locus YBL061C, strain skt5, active compounds read low 0.963 | locus YBR009C, strain hhf1, active compounds read low 0.989 | locus YBR023C, strain chs3, active compounds read low 0.947 | locus YBR171W, strain sec66, active compounds read low 0.954 | locus YBR231C, strain swc5, active compounds read low 0.972 | locus YBR279W, strain paf1, active compounds read low 0.958 | locus YCL011C, strain gbp2, active compounds read low 0.954 | locus YCL016C, strain dcc1, active compounds read low 0.975 | locus YCL061C, strain MRC1 (second series), active compounds read low 1 | locus YCL069W, strain vba3, active compounds read low 0.971 | locus YCR088W, strain abp1, active compounds read low 0.969 | locus YDL005C, strain med2, active compounds read low 0.956 | locus YDL040C, strain nat1, active compounds read low 0.967 | locus YDR001C, strain nth1, active compounds read low 0.948 | locus YDR069C, strain doa4, active compounds read low 0.922 | locus YDR137W, strain rgp1, active compounds read low 0.941 | locus YDR150W, strain NUM1, active compounds read low 0.998 | locus YDR159W, strain sac3, active compounds read low 0.94 | locus YDR195W, strain ref2 0.899 | locus YDR297W, strain sur2, active compounds read low 0.974 | locus YDR334W, strain swr1, active compounds read low 0.943 | locus YDR335W, strain msn5, active compounds read low 0.955 | locus YDR363W, strain ESC2, active compounds read low 0.984 | locus YDR392W, strain spt3, active compounds read low 1.01 | locus YEL003W, strain gim4, active compounds read low 0.976 | locus YEL037C, strain rad23, active compounds read low 0.957 | locus YEL061C, strain CIN8 (second series), active compounds read low 0.96 | locus YER002W, strain NOP16, active compounds read low 1 | locus YER015W, strain faa2, active compounds read low 0.974 | locus YER016W, strain bim1, active compounds read low 0.967 | locus YER111C, strain swi4, active compounds read low 0.965 | locus YER155C, strain BEM2 (second series), active compounds read low 0.939 | locus YFR010W, strain ubp6, active compounds read low 0.95 | locus YGL167C, strain pmr1, active compounds read low 0.943 | locus YGL173C, strain kem1, active compounds read low 0.978 | locus YGL227W, strain vid30, active compounds read low 0.947 | locus YGL240W, strain doc1, active compounds read low 0.966 | locus YGL253W, strain hxk2, active compounds read low 0.965 | locus YGR078C, strain PAC10, active compounds read low 0.996 | locus YHR013C, strain ard1, active compounds read low 0.967 | locus YHR027C, strain rpn1, active compounds read low 0.966 | locus YHR030C, strain SLT2, active compounds read low 1.08 | locus YHR079C, strain IRE1, active compounds read low 1.1 | locus YHR142W, strain chs7, active compounds read low 0.942 | locus YJL092W, strain hpr5, active compounds read low 0.965 | locus YJL095W, strain BCK1 (second series), active compounds read low 0.96 | locus YJL095W, strain BCK1, active compounds read low 1.11 | locus YJL115W, strain asf1, active compounds read low 0.952 | locus YJL129C, strain trk1, active compounds read low 0.948 | locus YJL154C, strain vps35, active compounds read low 0.961 | locus YJL164C, strain tpk1, active compounds read low 0.995 | locus YJL166W, strain qcr8, active compounds read low 0.949 | locus YJL187C, strain SWE1, active compounds read low 0.968 | locus YJR066W, strain TOR1, active compounds read low 0.962 | locus YJR075W, strain HOC1, active compounds read low 0.979 | locus YKL160W, strain elf1, active compounds read low 0.981 | locus YKR026C, strain gcn3, active compounds read low 0.96 | locus YKR091W, strain srl3, active compounds read low 0.977 | locus YLL001W, strain dnm1, active compounds read low 0.968 | locus YLL026W, active compounds read low 0.949 | locus YLL041C, strain sdh2, active compounds read low 0.968 | locus YLR027C, strain aat2, active compounds read low 0.977 | locus YLR113W, strain HOG1, active compounds read low 0.977 | locus YLR221C, strain rsa3, active compounds read low 0.995 | locus YLR258W, strain gsy2, active compounds read low 0.963 | locus YLR262C, strain YPT6 (second series), active compounds read low 0.962 | locus YLR320W, strain mms22, active compounds read low 1 | locus YLR342W, strain FKS1, active compounds read low 0.98 | locus YLR357W, strain rsc2, active compounds read low 0.948 | locus YLR370C, strain arc18, active compounds read low 0.945 | locus YLR384C, strain iki3, active compounds read low 0.962 | locus YML120C, strain ndi1, active compounds read low 0.964 | locus YMR058W, strain fet3, active compounds read low 0.952 | locus YMR125W, strain sto1, active compounds read low 0.948 | locus YMR129W, active compounds read low 0.982 | locus YMR205C, strain PFK2, active compounds read low 0.967 | locus YMR231W, strain pep5, active compounds read low 0.972 | locus YMR263W, strain SAP30, active compounds read low 0.989 | locus YMR307W, strain GAS1, active compounds read low 0.981 | locus YNL071W, strain lat1, active compounds read low 0.979 | locus YNL153C, strain GIM3, active compounds read low 1 | locus YNL175C, strain NOP13, active compounds read low 1.02 | locus YNL183C, strain NPR1, active compounds read low 0.938 | locus YNL197C, strain WHI3, active compounds read low 0.979 | locus YNL209W, strain ssb2, active compounds read low 0.973 | locus YNL224C, strain SQS1, active compounds read low 1.02 | locus YNL248C, strain rpa49, active compounds read low 0.964 | locus YNL322C, strain KRE1 (second series), active compounds read low 0.967 | locus YNL322C, strain KRE1, active compounds read low 0.972 | locus YNR049C, strain mso1, active compounds read low 0.962 | locus YOR001W, strain rrp6, active compounds read low 0.972 | locus YOR070C, strain gyp1, active compounds read low 0.984 | locus YOR080W, strain dia2, active compounds read low 0.958 | locus YOR083W, strain WHI5 (second series), active compounds read low 0.995 | locus YOR083W, strain WHI5, active compounds read low 0.982 | locus YOR106W, strain vam3, active compounds read low 0.948 | locus YOR231W, strain MKK1, active compounds read low 1.05 | locus YOR265W, strain rbl2, active compounds read low 0.965 | locus YOR270C, strain vph1, active compounds read low 0.866 | locus YOR290C, strain snf2, active compounds read low 0.974 | locus YPL051W, strain arl3, active compounds read low 0.985 | locus YPL055C, strain LGE1, active compounds read low 0.962 | locus YPL078C, strain atp4, active compounds read low 0.957 | locus YPL106C, strain sse1, active compounds read low 0.936 | locus YPL240C, strain hsp82, active compounds read low 0.979 | locus YPL241C, strain CIN2, active compounds read low 1 | locus YPL256C, strain CLN2, active compounds read low 1.1
